A selection: hits, their analogues and other compounds. The true share with any hit is near 1.4%.
pAkt inh = HTS Assay for Inhibitors of Akt Phophorylation: Primary Screen. Neuro2A IGF-stimulated pAkt S473 HTRF, 20 min; hits give low values. activity change, % for hits at 50 µM. actives 0.32% (n = 360,000). AID 651550, 2012; in the data active = activity change below about -80%; inconclusive = mostly about -51% to -80%; note: % is set by controls: 0 for no effect and ±100 for the full control effect
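Single-point screen (50 µM final compound) in Neuro2A cells stimulated 20 min with 6 nM IGF at 37 deg C. After lysis, Ser473-phosphorylated Akt read by HTRF (ex 330 nm, em 615/665 nm) as the 665/615 ratio.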
S-ASM inh = Inhibitors of Secretory Acid Sphingomyelinase (S-ASM): qHTS | placental ASM, HMU-PC fluorogenic substrate, 60 min | Potency, µM (titrated, usually from 57.5 µM), for inactives: at the highest dose activity change, negative = inhibition, hits mostly inhibitors | actives 0.006% (n = 340,000) | AID 504937, 2011; note: potency is the fitted concentration of half-maximal effect
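Steps: dispense placental human ASM, pin compound, wait 10 min at room temperature, add HMU-PC0 substrate at 9 uM final, incubate 60 min at 37 °C, add stop solution raising pH to 10, read fluorescence.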
Vif-A3F inh = qHTS for Inhibitors of Vif-A3F Interactions: qHTS; Potency, µM (top dose mostly 46.1 µM), without a hit: at the highest dose activity, negative = active; actives 0.2% (n = 390,000); HeLa A3F-eYFP + Vif (tagged APOBEC3F with the HIV-1 protein that degrades it), YFP fluorescence increase; AID 602313, 2012; note: potency is the fitted concentration of half-maximal effect; % of control where 0% means no effect; nearly all actives have a fitted effect of over 65% in size
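Fluorescence increase (Ex 488/Em 500-530) after overnight compound treatment at 37 deg C flags inhibition of Vif-driven A3F-eYFP loss in stable HeLa A3F-eYFP/Vif cells seeded overnight beforehand.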
TSG101-PTAP inh = qHTS Assay for Iinhibitors of HIV-1 Budding by Blocking the Interaction of PTAP/TSG101; Tumor susceptibility gene 101 protein (Homo sapiens), Q99816; Fluorescence polarization, FITC-PTAP peptide / Tsg101 binding; Potency, µM (highest dose often 115 µM), for inactives: at the highest dose activity change, negative = inhibition, most hits filed as inhibitors; 340,000 tested, under 10 active; AID 493005, 2010; active = well fitted inhibition curve with a large enough effect in the main read-out, with a control signal flat, not every such curve was filed as active; inconclusive = small, poorly fitted or top-dose-only effect, or effect the other way, or a change in a side signal; inactive = no such curve, though single readings can be large or run the other way; note: potency is the fitted concentration of half-maximal effect; % of control where 0% means no effect
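Fluorescence polarization binding of Tsg101 binding domain (10 uM final) to FITC-labeled PTAP peptide (50 nM final) in HEPES pH 7.5 buffer with NaCl, Tween 20, EDTA, TCEP. Compounds added before peptide; binding 20 min at RT.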
Vif-A3G inh = qHTS for Inhibitors of Vif-A3G Interactions: qHTS. Potency, µM (series often up to 46.1 µM), without a hit: at the top dose activity, negative = active, actives largely listed as inhibitors. DNA dC->dU-editing enzyme APOBEC-3G (Homo sapiens), Q9HC16. HeLa A3G-eYFP + Vif (tagged APOBEC3G with the HIV-1 protein that degrades it), YFP fluorescence, overnight. actives 0.076% (n = 410,000); note: potency is the fitted concentration of half-maximal effect; % is set by controls: 0 for no effect and ±100 for the full control effect; nearly all actives have a fitted effect of over 60% in size
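HeLa cells stably expressing Vif and C-terminally eYFP-tagged A3G, seeded overnight at 37 deg C, then exposed to compound by pintool overnight at 37 deg C. Rise in yellow fluorescence (Ex 488/Em 500-530, Acumen) marks blocked Vif-driven A3G degradation.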
12-LOX inh = Primary qHTS assay for inhibitors of human arachidonate 12S-lipoxygenase (ALOX12): Round 2; purified 12hLO, xylenol orange hydroperoxide absorbance; Potency, µM (titrated, usually from 108 µM), for the others: at the top dose activity change, negative = inhibition, most hits filed as inhibitors; actives 1.1% (n = 580,000); AID 1671190, 2021; note: potency is the fitted concentration of half-maximal effect; % is set by controls: 0 for no effect and ±100 for the full control effect
Target sequence (P18054 whole entry, looked up): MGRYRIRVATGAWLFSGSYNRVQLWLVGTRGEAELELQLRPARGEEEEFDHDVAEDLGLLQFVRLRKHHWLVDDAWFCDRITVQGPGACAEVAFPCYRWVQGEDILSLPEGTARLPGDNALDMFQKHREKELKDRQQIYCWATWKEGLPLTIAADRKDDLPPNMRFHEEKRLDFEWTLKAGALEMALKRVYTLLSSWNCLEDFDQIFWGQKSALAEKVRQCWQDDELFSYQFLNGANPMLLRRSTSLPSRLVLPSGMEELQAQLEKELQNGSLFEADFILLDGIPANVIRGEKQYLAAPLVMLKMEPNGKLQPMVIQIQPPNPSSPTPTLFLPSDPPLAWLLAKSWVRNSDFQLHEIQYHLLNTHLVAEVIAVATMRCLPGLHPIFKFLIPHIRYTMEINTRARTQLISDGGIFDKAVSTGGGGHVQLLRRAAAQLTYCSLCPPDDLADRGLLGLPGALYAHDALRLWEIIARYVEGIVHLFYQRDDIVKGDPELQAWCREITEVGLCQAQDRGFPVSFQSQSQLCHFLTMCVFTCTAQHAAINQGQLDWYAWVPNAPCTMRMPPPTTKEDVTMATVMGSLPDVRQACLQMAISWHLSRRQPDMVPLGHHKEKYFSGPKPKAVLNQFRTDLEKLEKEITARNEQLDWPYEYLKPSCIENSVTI
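Purified human 12hLO (150 nM final) in 25 mM Hepes, 0.01% Triton X-100, pH 7.0 was preincubated 15 min at room temperature with compound. Then 40 uM arachidonic acid was added, 30 min. Hydroperoxide was read by Fe-XO absorbance ratio 573/405 nm.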
Active calls of the source: *; i = inactive; ? = inconclusive; / = not tested or not shown; ! = a repeat was not active; [ ] = another dose, or the depositor's remark. Unless noted, calls come from the whole dose curve; as a rule, active = well fitted curve in the direction sought with a large enough effect; inconclusive = small, poorly fitted or top-dose-only effect, or another doubt; inactive = no such curve, though single readings can be large; an effect the other way counts as inactive or inconclusive.

SMILES	pAkt inh	S-ASM inh	Vif-A3F inh	TSG101-PTAP inh	Vif-A3G inh	12-LOX inh
O=S(=O)(N/N=C/c1ccc(Cl)cc1)c1ccc(Cc2ncc(C(F)(F)F)cc2Cl)s1	i	-15%	/	-9%	1%	13%
COc1ccc(-c2nc(S(=O)(=O)c3ccccc3)c(N3CCCC3)o2)cc1	i	/	-1%	/	-3%	4.5µM*
O=C(Cc1ccc2c(c1)CCCC2)NC1CCCCCC1	/	/	/	/	/	77%
CCOC(=O)CNCCC(=O)c1ccc(Br)cc1	i	/	9%	-1%	?	28µM*
Cc1csc(NC(=O)CSc2nnnn2C)n1	-117%*	3%	-11%	-1%	2%	1%
COc1ccc(N2CCCCS2(=O)=O)cc1S(=O)(=O)N(C)CCc1ccncc1	/	/	/	/	/	-7%
CCC(c1ccc(O)c(O)c1)C(CC)c1ccc(O)c(O)c1 (stereo unspecified)	i	-14%	-2%	-4%	?	/
COc1ccc(CC(=O)NCCN2CCCC2)cc1	-121%*	1%	-1%	-3%	3%	6%
COc1ccc(-n2ncc(Cl)c(Cl)c2=O)cc1	i	6%	5%	-12%	-18%	4%
COc1cc2nc(-c3cc(F)ccc3O)nc(N[C@@H]3CNC[C@@H]3C(C)(C)O)c2cc1OC	/	/	/	/	/	2.4µM*
CCOC(=O)c1c(S(=O)(=O)N2CCCCCC2)c(C)n(C)c1C	i	-3%	-4%	-1%	2%	138%
CCOC(=O)c1cc(-c2ccc(OC)cc2)nc2ccc(Br)cc12	/	/	/	/	/	-10%
CCOC(=O)Cc1nnc(NC(=O)c2ccco2)s1	-122%*	2%	0%	-9%	-3%	8%
COc1ccccc1-n1c(-c2cc(-c3ccc(F)cc3)n[nH]2)n[nH]c1=S	i	-5%	?	1%	-3%	40µM*
Cc1ccc(C(=O)NC(=S)Nc2ccc(N3CCOCC3)cc2)c(C)c1	i	-11%	1%	-6%	0%	7.9µM*
CCN(CC)C(=O)c1cccc(NC(=O)c2cc(=O)c3cc(C)ccc3o2)c1	/	/	/	/	/	16%
Cc1cc2c(cc1C)CSC(c1c(O)ccc3cc(Br)ccc13)SC2	/	/	/	/	/	0.79µM*
O=C(CSc1nc2cc(Cl)c(Cl)cc2[nH]1)c1ccc2c(c1)OCO2	i	-7%	-21%	1%	-6%	?
CC(=O)N1CCC2(CC1)C/C(=N\NC(=S)Nc1ccc(C)cc1)c1cc(O)ccc1O2	i	68%	1%	-4%	2%	45µM*
Cc1ccc(O)c(NC(=S)NC(=O)/C=C/c2ccco2)c1	i	-3%	3%	-1%	?	?
CN(C)C(CNC(=O)c1cc(S(=O)(=O)N(C)c2ccc(F)cc2)ccc1Cl)c1ccco1 (stereo unspecified)	i	7%	-1%	1%	0%	0%
CCNc1c(NC(=O)c2ccc(OC(C)=O)c(OC)c2)c(=O)oc2ccccc12	/	/	/	/	/	-12%
COC(=O)[C@H](CC(C)C)N(Cc1cn(CC2CCCCC2)nn1)S(=O)(=O)c1ccccc1Br	/	/	/	/	/	5.6µM*
CC(=O)Nc1ccc(CN2CCCC3(CC(c4cccnc4)=NO3)C2)cc1 (stereo unspecified)	/	/	/	/	/	8%[6.33 µM]
CC(=O)Nc1cccc(C(C)NC(=O)Nc2cc(Cl)c(Cl)cc2Cl)c1 (stereo unspecified)	/	/	/	/	/	-64%
SMILES	pAkt inh	S-ASM inh	Vif-A3F inh	TSG101-PTAP inh	Vif-A3G inh	12-LOX inh
Cc1c(C(=O)NCC(c2ccccc2)N(C)C)oc2ccc(F)cc12 (stereo unspecified)	/	/	/	/	/	-26%
CC(C)c1ccc(NC(=O)C2CCN(c3cc(C(F)(F)F)ncn3)CC2)cc1	/	/	/	/	/	16%
C=CCNC(=S)Nc1cccc(Cl)c1	/	/	/	/	/	-30%
Oc1c(Br)cc(C2N=C(c3ccccc3)NO2)cc1Br (stereo unspecified)	i	-5%	2%	-1%	-2%	28µM*
COc1ccc(CNC(=O)NCCc2c[nH]c3ccccc23)cc1	i	-1%	0%	-7%	2%	0%
COC(=O)C1=C(C)N(Cc2ccc(Br)cc2)C(=S)NC1c1ccccc1 (stereo unspecified)	/	/	/	/	/	40µM*
Cc1ccc(NC(=S)NC(=O)c2ccccc2)cc1NC(=S)NC(=O)c1ccccc1	i	0%	-6%	1%	1%	4µM*
CC(C)COc1ccc(-c2nn(-c3ccccc3)cc2/C=C2/SC(=S)N(CC(=O)O)C2=O)cc1	i	-12%	17%	-4%	0%	45µM*
COc1ccc(-c2ccc(-c3noc(-c4ccco4)n3)c(OC)n2)cc1	i	60%	-4%	5%	-12%	2%
O=C(CC1=CCCCC1)N1CCC(C2CCNC2)CC1 (stereo unspecified)	/	/	/	/	/	40µM*
CCOC(=O)c1nc2ccccc2nc1NCCc1ccc(OCC)c(OCC)c1	/	/	/	/	/	5%
c1ccc2sc(SN3CCOCC3)nc2c1	i	0%	-3%	1%	0%	13µM*!
CCC(C)c1ccc(O)c(NC(=O)c2cccnc2)c1 (stereo unspecified)	i	-2%	/	1%	2%	0%
CSC1=N/C(=C\c2ccc(F)cc2)C(=O)S1	i	-2%	-1%	2%	1%	-21%
S=C(NCc1ccccc1)NCc1ccco1	i	5%	0%	-5%	3%	0%
NC1=NC(=O)/C(=C/c2ccc(OCC(=O)O)cc2)S1	i	2%	-5%	1%	-1%	?
Cc1ccc(NC(=O)c2ccc3c(c2)N(CC(=O)N2CCCCC2)C(=O)C(C)(C)O3)cc1	-121%*	-2%	3%	-11%	-2%	0%
O=C(NC(=S)Nc1ccccn1)c1ccc(-c2ccccc2)cc1	i	-4%	?	-7%	3%	32µM*
Cc1ccccc1N1CCN(CCC(=O)Nc2ccc(F)cc2)CC1	i	0%	-1%	-1%	?	18µM*
